Eight sequences from paper PMC11006913 can be followed below.

Common to all, as to test: PBM; 200 nM protein, PBS
What all share (conditions): dsDNA, one strand shown

In test [1] the target is HOXB4 (Homo sapiens, UniProt P17483 148-234).
For test [2], the target named is T1, VENTX (Homo sapiens, UniProt O95231 78-163, R121Q).
T1 sequence: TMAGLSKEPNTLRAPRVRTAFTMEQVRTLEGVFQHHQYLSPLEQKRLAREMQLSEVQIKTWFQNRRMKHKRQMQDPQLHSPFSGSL

The target in another test is ALX4 (Homo sapiens, UniProt Q9H161 200-286).
ALX4, sequence (Q9H161 200-286): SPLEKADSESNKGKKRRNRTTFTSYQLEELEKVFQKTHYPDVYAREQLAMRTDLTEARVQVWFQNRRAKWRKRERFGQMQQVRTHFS
Test [3] addresses T2, PAX4 (Homo sapiens, UniProt O43316 9-242, R200K).
T2 sequence: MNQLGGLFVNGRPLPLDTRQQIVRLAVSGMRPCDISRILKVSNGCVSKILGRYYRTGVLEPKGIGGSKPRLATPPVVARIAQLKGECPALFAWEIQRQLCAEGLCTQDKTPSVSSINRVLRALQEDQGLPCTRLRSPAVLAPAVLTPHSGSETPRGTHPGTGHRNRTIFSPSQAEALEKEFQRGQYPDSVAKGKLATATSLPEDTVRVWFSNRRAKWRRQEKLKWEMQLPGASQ

In test [4] the target is PRRX1 (Homo sapiens, UniProt P54821 80-166, F113S).
PRRX1 (Homo sapiens, UniProt P54821 80-166, F113S), sequence (P54821 80-166 F113S): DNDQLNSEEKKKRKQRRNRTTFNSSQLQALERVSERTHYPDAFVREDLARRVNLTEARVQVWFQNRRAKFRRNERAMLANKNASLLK
Test [5] has as its target T3, VENTX (Homo sapiens, UniProt O95231 78-163, Y115F).
T3 sequence: T1 sequence with Y38F, Q44R

For test [6], the target named is T4, PAX4 (Homo sapiens, UniProt O43316 9-242).
T4 sequence: T2 sequence with K192R

For test [7], the target named is HOXA2 (Homo sapiens, UniProt O43364 129-215, R185T).
HOXA2 (Homo sapiens, UniProt O43364 129-215, R185T), sequence (O43364 129-215 R185T): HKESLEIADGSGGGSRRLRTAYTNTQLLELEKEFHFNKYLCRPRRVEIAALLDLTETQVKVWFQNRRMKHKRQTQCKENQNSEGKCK
Test [8] addresses HOXA4 (Homo sapiens, UniProt Q00056 201-287, R217L).
For test [9], the target named is HOXB4 (Homo sapiens, UniProt P17483 148-234, V174I).
HOXB4 (Homo sapiens, UniProt P17483 148-234, V174I), sequence (P17483 148-234 V174I): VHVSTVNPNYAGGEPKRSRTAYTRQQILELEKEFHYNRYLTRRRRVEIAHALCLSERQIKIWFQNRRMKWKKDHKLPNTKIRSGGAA
Test [10] deals with T5, PAX4 (Homo sapiens, UniProt O43316 9-242, R200Q).
T5 sequence: T2 sequence with K192Q

Test [11] has as its target HOXA2 (Homo sapiens, UniProt O43364 129-215, R185K).
Test [12] deals with T6, PAX4 (Homo sapiens, UniProt O43316 9-242, F177V).
T6 sequence: T2 sequence with F169V, K192R

In test [13] the target is MSX2 (Homo sapiens, UniProt P35548 130-214).
MSX2 (Homo sapiens, UniProt P35548 130-214), sequence (P35548 130-214): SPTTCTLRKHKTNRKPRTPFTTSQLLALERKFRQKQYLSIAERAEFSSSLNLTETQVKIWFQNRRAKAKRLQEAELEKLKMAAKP
In test [14] the target is T7, PAX4 (Homo sapiens, UniProt O43316 9-242, F177Y).
T7 sequence: T2 sequence with F169Y, K192R

Test [15] deals with MSX2 (Homo sapiens, UniProt P35548 130-214, F161Y).
MSX2 (Homo sapiens, UniProt P35548 130-214, F161Y), sequence (P35548 130-214 F161Y): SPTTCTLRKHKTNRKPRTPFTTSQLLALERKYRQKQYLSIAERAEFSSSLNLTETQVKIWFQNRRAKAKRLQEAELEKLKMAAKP
The target of test [16] is VAX1 (Homo sapiens, UniProt Q5SQQ9 86-172, T142I).
VAX1 (Homo sapiens, UniProt Q5SQQ9 86-172, T142I), sequence (Q5SQQ9 86-172 T142I): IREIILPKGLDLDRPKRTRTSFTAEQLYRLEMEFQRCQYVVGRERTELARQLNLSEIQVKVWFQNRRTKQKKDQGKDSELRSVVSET
Test [17] addresses HOXA4 (Homo sapiens, UniProt Q00056 201-287, W262F).
The target of test [18] is PRRX1 (Homo sapiens, UniProt P54821 80-166).
PRRX1 (Homo sapiens, UniProt P54821 80-166), sequence (P54821 80-166): as the sequence (P54821 80-166 F113S) above, with S34F counted along it
Test [19] concerns the target VAX1 (Homo sapiens, UniProt Q5SQQ9 86-172, K157R).

Changes are numbered by the printed parent chain.

HOXA4 (Homo sapiens, UniProt Q00056 201-287, W262F), sequence (Q00056 201-287 W262F): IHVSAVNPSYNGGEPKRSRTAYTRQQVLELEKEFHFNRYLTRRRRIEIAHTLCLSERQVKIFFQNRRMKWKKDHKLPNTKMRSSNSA
HOXA4 (Homo sapiens, UniProt Q00056 201-287, R217L), sequence (Q00056 201-287 R217L): as the sequence (Q00056 201-287 W262F) above, with R17L, F62W counted along it
HOXA2 (Homo sapiens, UniProt O43364 129-215, R185K), sequence (O43364 129-215 R185K): as the sequence (O43364 129-215 R185T) above, with T57K counted along it
VAX1 (Homo sapiens, UniProt Q5SQQ9 86-172, K157R), sequence (Q5SQQ9 86-172 K157R): as the sequence (Q5SQQ9 86-172 T142I) above, with I57T, K72R counted along it
HOXB4 (Homo sapiens, UniProt P17483 148-234), sequence (P17483 148-234): as the sequence (P17483 148-234 V174I) above, with I27V counted along it

On to AATTAACA, for which the binding signal in the test with HOXB4 [1] was 13 upbm affinity estimate (log intensity, higher = more binding, comparable within an allelic series); with VENTX [2] it was 11.9 upbm affinity estimate (log intensity, higher = more binding, comparable within an allelic series); in the test with ALX4 it was 13.9 upbm affinity estimate (log intensity, higher = more binding, comparable within an allelic series); with PAX4 [3], 11.8 upbm affinity estimate (log intensity, higher = more binding, comparable within an allelic series); in the test with PRRX1 [4], 11.2 upbm affinity estimate (log intensity, higher = more binding, comparable within an allelic series); with VENTX [5], 11.7 upbm affinity estimate (log intensity, higher = more binding, comparable within an allelic series). The binding signal with PAX4 [6] was 12.5 upbm affinity estimate (log intensity, higher = more binding, comparable within an allelic series); with HOXA2 [7], 12.6 upbm affinity estimate (log intensity, higher = more binding, comparable within an allelic series); with HOXA4 [8] it was 12.1 upbm affinity estimate (log intensity, higher = more binding, comparable within an allelic series); with HOXB4 [9] it was 13.8 upbm affinity estimate (log intensity, higher = more binding, comparable within an allelic series); with PAX4 [10], 12.2 upbm affinity estimate (log intensity, higher = more binding, comparable within an allelic series); with HOXA2 [11] it was 13.1 upbm affinity estimate (log intensity, higher = more binding, comparable within an allelic series). The binding signal in the test with PAX4 [12] was 10.8 upbm affinity estimate (log intensity, higher = more binding, comparable within an allelic series); in the test with MSX2 [13], 13.6 upbm affinity estimate (log intensity, higher = more binding, comparable within an allelic series); in the test with PAX4 [14] it was 11.2 upbm affinity estimate (log intensity, higher = more binding, comparable within an allelic series); with MSX2 [15], 13.2 upbm affinity estimate (log intensity, higher = more binding, comparable within an allelic series); with VAX1 [16], 12.6 upbm affinity estimate (log intensity, higher = more binding, comparable within an allelic series); in the test with HOXA4 [17] it was 11.7 upbm affinity estimate (log intensity, higher = more binding, comparable within an allelic series). The binding signal was 13.3 upbm affinity estimate (log intensity, higher = more binding, comparable within an allelic series) in the test with PRRX1 [18] and 12.8 upbm affinity estimate (log intensity, higher = more binding, comparable within an allelic series) with VAX1 [19].
Regarding AACAATTA, the binding signal in the test with VENTX [2] was 11.7 upbm affinity estimate (log intensity, higher = more binding, comparable within an allelic series); with ALX4 it was 13.6 upbm affinity estimate (log intensity, higher = more binding, comparable within an allelic series); with PRRX1 [4], 11.1 upbm affinity estimate (log intensity, higher = more binding, comparable within an allelic series); with HOXA4 [8] it was 11.9 upbm affinity estimate (log intensity, higher = more binding, comparable within an allelic series); with HOXB4 [9], 13.6 upbm affinity estimate (log intensity, higher = more binding, comparable within an allelic series); with MSX2 [13], 13.9 upbm affinity estimate (log intensity, higher = more binding, comparable within an allelic series). In addition, the binding signal with MSX2 [15] is 13.5 upbm affinity estimate (log intensity, higher = more binding, comparable within an allelic series); with HOXA4 [17], 11.3 upbm affinity estimate (log intensity, higher = more binding, comparable within an allelic series).
As for GGCAGGCC, the binding signal was 7.41 upbm affinity estimate (log intensity, higher = more binding, comparable within an allelic series) with HOXB4 [1]; 9.11 upbm affinity estimate (log intensity, higher = more binding, comparable within an allelic series) with PAX4 [3]; 9.17 upbm affinity estimate (log intensity, higher = more binding, comparable within an allelic series) with PAX4 [6]; 7.33 upbm affinity estimate (log intensity, higher = more binding, comparable within an allelic series) with HOXB4 [9]; 9.21 upbm affinity estimate (log intensity, higher = more binding, comparable within an allelic series) with PAX4 [10]; 9.13 upbm affinity estimate (log intensity, higher = more binding, comparable within an allelic series) in the test with PAX4 [12]. Moreover, in the test with PAX4 [14], the binding signal is 9.09 upbm affinity estimate (log intensity, higher = more binding, comparable within an allelic series).
With AGCAATTA, the binding signal with HOXB4 [1] was 13 upbm affinity estimate (log intensity, higher = more binding, comparable within an allelic series); in the test with VENTX [2] it was 12 upbm affinity estimate (log intensity, higher = more binding, comparable within an allelic series); with ALX4 it was 13.8 upbm affinity estimate (log intensity, higher = more binding, comparable within an allelic series); in the test with PRRX1 [4] it was 11.1 upbm affinity estimate (log intensity, higher = more binding, comparable within an allelic series); in the test with VENTX [5], 11.8 upbm affinity estimate (log intensity, higher = more binding, comparable within an allelic series); in the test with HOXA2 [7], 12.8 upbm affinity estimate (log intensity, higher = more binding, comparable within an allelic series). For the same sequence, the binding signal with HOXA4 [8] was 12 upbm affinity estimate (log intensity, higher = more binding, comparable within an allelic series); with HOXB4 [9] it was 13.7 upbm affinity estimate (log intensity, higher = more binding, comparable within an allelic series); with HOXA2 [11], 13.3 upbm affinity estimate (log intensity, higher = more binding, comparable within an allelic series); with MSX2 [13], 14.1 upbm affinity estimate (log intensity, higher = more binding, comparable within an allelic series); with MSX2 [15], 13.8 upbm affinity estimate (log intensity, higher = more binding, comparable within an allelic series); with VAX1 [16], 12.8 upbm affinity estimate (log intensity, higher = more binding, comparable within an allelic series). Moreover, the binding signal is 11.5 upbm affinity estimate (log intensity, higher = more binding, comparable within an allelic series) in the test with HOXA4 [17]; 13.3 upbm affinity estimate (log intensity, higher = more binding, comparable within an allelic series) in the test with PRRX1 [18]; 12.7 upbm affinity estimate (log intensity, higher = more binding, comparable within an allelic series) with VAX1 [19].
CCCCGGCG: the binding signal with HOXA4 [8] was 9.73 upbm affinity estimate (log intensity, higher = more binding, comparable within an allelic series); with HOXA4 [17], 9.94 upbm affinity estimate (log intensity, higher = more binding, comparable within an allelic series).
Consider AAATTAAT, for which the binding signal was 12.9 upbm affinity estimate (log intensity, higher = more binding, comparable within an allelic series) in the test with HOXB4 [1]; 14 upbm affinity estimate (log intensity, higher = more binding, comparable within an allelic series) with ALX4; 11.9 upbm affinity estimate (log intensity, higher = more binding, comparable within an allelic series) in the test with PAX4 [3]; 11.2 upbm affinity estimate (log intensity, higher = more binding, comparable within an allelic series) in the test with PRRX1 [4]; 12.4 upbm affinity estimate (log intensity, higher = more binding, comparable within an allelic series) with PAX4 [6]; 12.1 upbm affinity estimate (log intensity, higher = more binding, comparable within an allelic series) with HOXA4 [8]. Besides, the binding signal with HOXB4 [9] was 13.6 upbm affinity estimate (log intensity, higher = more binding, comparable within an allelic series); with PAX4 [10] it was 12.4 upbm affinity estimate (log intensity, higher = more binding, comparable within an allelic series); in the test with PAX4 [12], 10.7 upbm affinity estimate (log intensity, higher = more binding, comparable within an allelic series); with MSX2 [13], 13.4 upbm affinity estimate (log intensity, higher = more binding, comparable within an allelic series); with PAX4 [14] it was 11.2 upbm affinity estimate (log intensity, higher = more binding, comparable within an allelic series); with MSX2 [15], 13.1 upbm affinity estimate (log intensity, higher = more binding, comparable within an allelic series). The binding signal with VAX1 [16] was 12.5 upbm affinity estimate (log intensity, higher = more binding, comparable within an allelic series); in the test with HOXA4 [17], 11.5 upbm affinity estimate (log intensity, higher = more binding, comparable within an allelic series); with PRRX1 [18], 13.3 upbm affinity estimate (log intensity, higher = more binding, comparable within an allelic series); with VAX1 [19], 12.4 upbm affinity estimate (log intensity, higher = more binding, comparable within an allelic series).
For GTCAATTA, the binding signal in the test with HOXB4 [1] is 13.3 upbm affinity estimate (log intensity, higher = more binding, comparable within an allelic series); with VENTX [2], 11.7 upbm affinity estimate (log intensity, higher = more binding, comparable within an allelic series); with ALX4, 13.9 upbm affinity estimate (log intensity, higher = more binding, comparable within an allelic series); in the test with PRRX1 [4], 11 upbm affinity estimate (log intensity, higher = more binding, comparable within an allelic series); with HOXA2 [7] it was 12.9 upbm affinity estimate (log intensity, higher = more binding, comparable within an allelic series); with HOXA4 [8] it was 12.1 upbm affinity estimate (log intensity, higher = more binding, comparable within an allelic series). Further, the binding signal with HOXB4 [9] is 13.9 upbm affinity estimate (log intensity, higher = more binding, comparable within an allelic series); with HOXA2 [11] it was 13.2 upbm affinity estimate (log intensity, higher = more binding, comparable within an allelic series); with MSX2 [13] it was 13.8 upbm affinity estimate (log intensity, higher = more binding, comparable within an allelic series); in the test with MSX2 [15], 13.4 upbm affinity estimate (log intensity, higher = more binding, comparable within an allelic series); in the test with VAX1 [16], 13.1 upbm affinity estimate (log intensity, higher = more binding, comparable within an allelic series); in the test with HOXA4 [17], 11.3 upbm affinity estimate (log intensity, higher = more binding, comparable within an allelic series). Moreover, the binding signal in the test with PRRX1 [18] is 13.3 upbm affinity estimate (log intensity, higher = more binding, comparable within an allelic series); in the test with VAX1 [19] it was 13.2 upbm affinity estimate (log intensity, higher = more binding, comparable within an allelic series).
For GCAAGGGC, the binding signal with HOXB4 [1] was 7.23 upbm affinity estimate (log intensity, higher = more binding, comparable within an allelic series); with HOXA4 [8] it was 9.73 upbm affinity estimate (log intensity, higher = more binding, comparable within an allelic series); in the test with HOXB4 [9], 7.22 upbm affinity estimate (log intensity, higher = more binding, comparable within an allelic series); in the test with HOXA4 [17], 9.87 upbm affinity estimate (log intensity, higher = more binding, comparable within an allelic series).
